Reference: PubChem BioAssay (NCI)
The panel holds about 83,000 compounds, 20% with a hit somewhere; the sample as a whole holds those more often.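 Compound tested at a single concentration for 48 hours in 96-well plates; a percent growth value below 10 was scored as active.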 Activity calls are given as the source filed them.

Columns and labels:
Assay in all cases: NCI-60 one-dose screen, 48 h (100 = growth as untreated, 0 = no growth, -100 = all killed)
Conditions in all cases: 10 µM unless noted
[1] = tested on: SR leukemia
[2] = tested on: RPMI-8226 leukemia
[3] = tested on: OVCAR-8 ovarian
[4] = tested on: OVCAR-4 ovarian
[5] = tested on: SK-OV-3 ovarian
[6] = tested on: IGROV1 ovarian
[7] = tested on: OVCAR-3 ovarian
[8] = tested on: HS 578T breast
[9] = tested on: NCI/ADR-RES ovarian
[10] = tested on: OVCAR-5 ovarian

Measured: growth

Cc1cc(Cc2cc(C)cc(C(C)(C)C)c2O)c(O)c(C(C)(C)C)c1
active: [1] -7.3%
inactive: [2] 32.2% | [3] 33.9% | [4] 48.5% | [5] 51.9% | [6] 47.5% | [7] 38.5%

N#Cc1c(N)n2c(nc1=Nc1ccc(Cl)cc1)sc1cc(Cl)ccc12
inactive: [1] 22.6% | [2] 87.2% | [3] 64.9% | [4] 63.1% | [5] 77.2% | [6] 95.9% | [7] 98.1% | [8] 33.3% | [9] 73.1%

O=C1Nc2ccccc2SC1c1ccccc1Cl (stereo not drawn)
inactive: [1] 10.4% | [2] 75% | [10] 98.1% | [4] 80.4% | [5] 114% | [6] 101% | [7] 83% | [8] 80.4% | [9] 101%

Clc1ccc(-c2nnc(-c3ccco3)o2)cc1
inactive: [1] 89.7% | [2] 93.8% | [10] 82.4% | [4] 95.4% | [5] 102% | [6] 93.8% | [7] 107% | [8] 107% | [9] 104%

COC(=O)CCCNC(=O)C(=O)c1c(O)c(O)c(C(C)C)c2cc(C)c(-c3c(C)cc4c(C(C)C)c(O)c(O)c(C(=O)C(=O)NCCCC(=O)OC)c4c3O)c(O)c12
inactive: [2] 17.1% | [6] 18.2% | [8] 12.2%
active: [1] -1.66% | [3] -15.1% | [4] -3.33% | [5] -4.94% | [7] 4.88% | [9] 9.74%
